Screen size: about 5,500 compounds; about 2,000 (36%) were called active. Another 18% or so got no clear call; they are omitted. Cut-off read from the data, not from the text of the source: active = normalized growth mostly below about 0.91 (no sharp cut-off); inconclusive = no clear call, values can overlap the other calls; inactive = mostly above about 0.92. Some of the results follow.
Assay: chemical genetic growth profiling, strain panel (AID 1159580);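 note: tested at 20 µM; growth read once vehicle control cultures reached saturation at 30 °C; 1 = growth at the plate median or of vehicle wells; lower values mean less growth of the strain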
Details: S. cerevisiae deletion strains, growth OD
[1] = locus YAR019C, strain CDC15, active compounds read low
[2] = locus YBL105C, strain PKC1, active compounds read low
[3] = locus YBR135W, strain CKS1, active compounds read low
[4] = locus YBR136W, strain MEC1, active compounds read low
[5] = locus YBR160W, strain CDC28, active compounds read low
[6] = locus YDL017W, strain CDC7, active compounds read low
[7] = locus YDL028C, strain MPS1, active compounds read low
[8] = locus YDL101C, strain DUN1, active compounds read low
[9] = locus YDL108W, strain KIN28, active compounds read low
[10] = locus YDL132W, strain cdc53, active compounds read low
[11] = locus YDL214C, strain PRR2, active compounds read low
[12] = locus YDR052C, strain DBF4, active compounds read low
[13] = locus YDR054C, strain cdc34, active compounds read low
[14] = locus YDR226W, strain ADK1, active compounds read low
[15] = locus YDR477W, strain SNF1, active compounds read low
[16] = locus YER123W, strain YCK3, active compounds read low
[17] = locus YER133W, strain GLC7, active compounds read low
[18] = locus YFL009W, strain cdc4, active compounds read low
[19] = locus YFL029C, strain CAK1, active compounds read low
[20] = locus YFR003C, strain YPI1, active compounds read low
[21] = locus YFR019W, strain FAB1, active compounds read low
[22] = locus YFR028C, strain CDC14, active compounds read low
[23] = locus YGR040W, strain KSS1, active compounds read low
[24] = locus YGR052W, strain FMP48, active compounds read low
[25] = locus YGR092W, strain DBF2, active compounds read low
[26] = locus YHR030C, strain SLT2, active compounds read low
[27] = locus YHR079C, strain IRE1, active compounds read low
[28] = locus YHR082C, strain KSP1, active compounds read low
[29] = locus YHR205W, strain SCH9, active compounds read low
[30] = locus YIL147C, strain SLN1, active compounds read low
[31] = locus YJL095W, strain BCK1, active compounds read low
[32] = locus YJL128C, strain PBS2, active compounds read low
[33] = locus YJL157C, strain FAR1, active compounds read low
[34] = locus YJR016C, strain ILV3, active compounds read low
[35] = locus YJR066W, strain TOR1 (second series), active compounds read low
[36] = locus YJR066W, strain TOR1, active compounds read low
[37] = locus YKL048C, strain ELM1, active compounds read low
[38] = locus YKL067W, strain YNK1, active compounds read low
[39] = locus YKL101W, strain HSL1, active compounds read low
[40] = locus YKL193C, strain SDS22, active compounds read low
[41] = locus YKL203C, strain TOR2, active compounds read low
[42] = locus YLR113W, strain HOG1, active compounds read low
[43] = locus YLR133W, strain CKI1, active compounds read low
[44] = locus YLR403W, strain SFP1, active compounds read low
[45] = locus YML070W, strain DAK1, active compounds read low
[46] = locus YMR001C, strain CDC5, active compounds read low
[47] = locus YMR205C, strain PFK2 (second series), active compounds read low
[48] = locus YMR277W, strain FCP1, active compounds read low
[49] = locus YNL006W, strain LST8, active compounds read low
[50] = locus YNL020C, strain ARK1, active compounds read low
[51] = locus YNL161W, strain CBK1, active compounds read low
[52] = locus YNL183C, strain NPR1, active compounds read low
[53] = locus YNL207W, strain RIO2, active compounds read low
[54] = locus YNL222W, strain SSU72, active compounds read low
[55] = locus YNL307C, strain MCK1 (second series), active compounds read low
[56] = locus YOL078W, strain AVO1, active compounds read low
[57] = locus YOL136C, strain PFK27, active compounds read low
[58] = locus YOR061W, strain CKA2, active compounds read low
[59] = locus YOR119C, strain RIO1, active compounds read low
[60] = locus YOR231W, strain MKK1, active compounds read low
[61] = locus YOR329C, strain SCD5, active compounds read low
[62] = locus YPL031C, strain PHO85, active compounds read low
[63] = locus YPL153C, strain RAD53, active compounds read low
[64] = locus YPL204W, strain HRR25, active compounds read low
[65] = locus YPL209C, strain IPL1, active compounds read low
[66] = locus YPL256C, strain CLN2, active compounds read low
[67] = locus YPR025C, strain CCL1, active compounds read low
[68] = locus YPR106W, strain ISR1, active compounds read low
[69] = locus YPR111W, strain DBF20, active compounds read low
[70] = strain NNK1, active compounds read low
[71] = strain TSCII, active compounds read low

Measured: normalized growth

CC(C)c1c(C(=O)c2ccccc2)c(-c2ccccc2)c(-c2ccc(F)cc2)n1CC[C@@H](O)C[C@@H](O)CC(=O)O
inactive: locus YAL030W, strain snc1, active compounds read low 0.94 | locus YBR009C, strain hhf1, active compounds read low 0.924 | locus YBR171W, strain sec66, active compounds read low 0.984 | locus YCL011C, strain gbp2, active compounds read low 0.942 | locus YCL069W, strain vba3, active compounds read low 0.934 | locus YDL005C, strain med2, active compounds read low 0.987 | locus YDL040C, strain nat1, active compounds read low 0.99 | locus YDR001C, strain nth1, active compounds read low 0.957 | locus YDR159W, strain sac3, active compounds read low 0.882 | locus YDR195W, strain ref2 1.04 | locus YDR297W, strain sur2, active compounds read low 0.946 | locus YDR335W, strain msn5, active compounds read low 0.919 | locus YDR392W, strain spt3, active compounds read low 1.01 | locus YEL037C, strain rad23, active compounds read low 0.935 | locus YEL061C, strain CIN8 (second series), active compounds read low 0.955 | locus YER016W, strain bim1, active compounds read low 0.949 | locus YER111C, strain swi4, active compounds read low 0.981 | locus YER155C, strain BEM2 (second series), active compounds read low 0.917 | locus YGL167C, strain pmr1, active compounds read low 1 | locus YGL173C, strain kem1, active compounds read low 0.907 | locus YGL227W, strain vid30, active compounds read low 0.962 | locus YGL240W, strain doc1, active compounds read low 0.981 | locus YJL095W, strain BCK1 (second series), active compounds read low 0.957 | locus YJL115W, strain asf1, active compounds read low 0.953 | locus YJL129C, strain trk1, active compounds read low 0.916 | locus YJL164C, strain tpk1, active compounds read low 0.922 | locus YJL166W, strain qcr8, active compounds read low 0.926 | locus YKL160W, strain elf1, active compounds read low 0.921 | locus YKR026C, strain gcn3, active compounds read low 0.952 | locus YKR091W, strain srl3, active compounds read low 0.98 | locus YLL026W, active compounds read low 0.937 | locus YLL041C, strain sdh2, active compounds read low 0.981 | locus YLR027C, strain aat2, active compounds read low 0.933 | locus YLR258W, strain gsy2, active compounds read low 0.932 | locus YLR262C, strain YPT6 (second series), active compounds read low 0.973 | locus YLR320W, strain mms22, active compounds read low 0.899 | locus YLR342W, strain FKS1, active compounds read low 0.94 | locus YLR384C, strain iki3, active compounds read low 0.959 | locus YML120C, strain ndi1, active compounds read low 0.93 | locus YMR058W, strain fet3, active compounds read low 0.909 | locus YMR129W, active compounds read low 0.946 | locus YMR205C, strain PFK2, active compounds read low 0.946 | locus YNL071W, strain lat1, active compounds read low 0.939 | locus YNL209W, strain ssb2, active compounds read low 0.939 | locus YNL248C, strain rpa49, active compounds read low 1.02 | locus YNL322C, strain KRE1 (second series), active compounds read low 0.977 | locus YNR049C, strain mso1, active compounds read low 0.952 | locus YOR080W, strain dia2, active compounds read low 0.939 | locus YOR106W, strain vam3, active compounds read low 0.877 | locus YOR265W, strain rbl2, active compounds read low 0.95 | locus YOR290C, strain snf2, active compounds read low 0.895 | locus YPL078C, strain atp4, active compounds read low 0.908 | locus YPL106C, strain sse1, active compounds read low 1.11 | locus YPL240C, strain hsp82, active compounds read low 0.971

COc1cc2c(cc1OC)C(C)N(C(=O)c1sc3ccccc3c1Cl)CC2 (stereo unspecified)
inactive: [1] 0.981 | [2] 0.975 | [3] 0.97 | [4] 0.975 | [5] 0.968 | [6] 0.98 | [7] 0.982 | [8] 0.982 | [9] 0.974 | [10] 0.974 | [11] 0.928 | [12] 0.989 | [13] 0.972 | [14] 0.975 | [15] 0.934 | [16] 0.9 | [17] 0.936 | [18] 0.972 | [19] 0.968 | [20] 0.978 | [21] 0.943 | [22] 0.977 | [23] 0.899 | [24] 0.981 | [25] 0.921 | [26] 0.93 | [27] 0.933 | [28] 0.958 | [29] 0.976 | [30] 0.984 | [31] 0.947 | [32] 0.955 | [33] 0.912 | [34] 0.97 | [35] 0.891 | [36] 0.983 | [37] 0.928 | [38] 0.943 | [39] 0.897 | [40] 0.981 | [41] 0.959 | [42] 0.865 | [43] 0.916 | [44] 0.906 | [45] 0.912 | [46] 0.975 | [47] 0.948 | [48] 0.978 | [49] 0.99 | [50] 0.922 | [51] 0.97 | [52] 0.948 | [53] 0.978 | [54] 0.966 | [55] 0.911 | [56] 0.972 | [57] 0.906 | [58] 0.914 | [59] 0.982 | [60] 0.891 | [61] 0.978 | [62] 0.927 | [63] 0.905 | [64] 0.905 | [65] 0.968 | [66] 0.894 | [67] 0.976 | [68] 0.963 | [69] 0.949 | [70] 0.972 | [71] 0.969

COc1ccc(NNC(=O)c2sc3ccccc3c2Cl)cc1
inactive: [1] 0.921 | [2] 0.927 | [3] 0.915 | [4] 0.922 | [5] 0.927 | [6] 0.936 | [7] 0.929 | [8] 0.954 | [9] 0.93 | [10] 0.959 | [12] 0.935 | [13] 0.923 | [14] 0.938 | [15] 0.694 | [18] 0.941 | [19] 0.92 | [20] 0.93 | [22] 0.92 | [28] 0.656 | [29] 0.612 | [30] 0.924 | [32] 0.878 | [34] 0.903 | [36] 0.579 | [40] 0.923 | [46] 0.925 | [48] 0.926 | [49] 0.914 | [51] 0.918 | [52] 0.595 | [53] 0.948 | [54] 0.906 | [56] 0.913 | [61] 0.927 | [65] 0.918 | [67] 0.929 | [68] 0.907 | [69] 0.918 | [70] 0.908 | [71] 0.923
active: [11] 0.692 | [16] 0.287 | [17] 0.663 | [21] 0.37 | [23] 0.681 | [24] 0.558 | [25] 0.117 | [26] 0.302 | [27] 0.502 | [31] 0.341 | [33] 0.544 | [35] 0.243 | [37] 0.658 | [38] 0.587 | [39] 0.657 | [41] 0.686 | [42] 0.293 | [43] 0.627 | [44] 0.563 | [45] 0.419 | [47] 0.659 | [50] 0.643 | [55] 0.262 | [57] 0.433 | [58] 0.299 | [59] 0.604 | [60] 0.507 | [62] 0.657 | [63] 0.525 | [64] 0.576 | [66] 0.441

Source: PubChem BioAssay AID1159580 (chemical genetic matrix, 2015)
